Holding throughout (type): functional
Experiment [1] concerns the target Solute carrier family 2, facilitated glucose transporter member 1 (Homo sapiens) (UniProt P11166). Description: ST_JUDE_LEISH: Cytotoxicity at 2uM final concentration against transgenic Leishmania Mexicana promastigotes LmGLUT1 that are glucose transport deficient and complemented with the human glucose transporter GLUT1. Activity is measured by DNA content using SYBR green in vitro.

Experiment [2] has as its target Hexose transporter 1 (Plasmodium falciparum) (UniProt O97467). Description: ST_JUDE_LEISH: Cytotoxicity at 2uM final concentration against transgenic Leishmania Mexicana promastigotes LmPfHT that are glucose transport deficient and complemented with the Plasmodium falciparum hexose transporter. Activity is measured by DNA content using SYBR green in vitro.
For experiment [3], the target named is Glucose transporter (Leishmania mexicana) (UniProt O61059). Description: ST_JUDE_LEISH: Cytotoxicity at 2uM final concentration against transgenic Leishmania Mexicana promastigotes LmGT2 that are glucose transport deficient and complemented with the L. Mexicana glucose transporter 2. Activity is measured by DNA content using SYBR green in vitro.

Sequence of Solute carrier family 2, facilitated glucose transporter member 1 (Homo sapiens) (P11166 whole entry): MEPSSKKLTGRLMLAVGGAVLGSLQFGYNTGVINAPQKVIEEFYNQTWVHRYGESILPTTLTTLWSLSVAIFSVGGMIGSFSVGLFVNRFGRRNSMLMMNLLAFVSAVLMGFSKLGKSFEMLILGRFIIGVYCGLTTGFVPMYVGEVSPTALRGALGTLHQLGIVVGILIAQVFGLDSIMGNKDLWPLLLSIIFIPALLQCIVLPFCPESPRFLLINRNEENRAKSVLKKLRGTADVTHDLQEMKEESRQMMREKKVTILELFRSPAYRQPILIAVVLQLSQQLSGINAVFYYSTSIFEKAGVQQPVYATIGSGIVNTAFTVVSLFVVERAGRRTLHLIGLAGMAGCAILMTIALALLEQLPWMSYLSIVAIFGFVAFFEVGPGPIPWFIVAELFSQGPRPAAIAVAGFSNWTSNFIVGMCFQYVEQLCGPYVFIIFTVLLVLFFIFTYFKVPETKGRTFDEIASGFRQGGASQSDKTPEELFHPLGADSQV

For `Cc1ccc(-c2nc(NC(=O)Nc3ccc(C(F)(F)F)cc3)sc2C)cc1Cl`, the values for the inhibition in experiment [1], in experiment [2] and in experiment [3] were 5.17%, 1.68% and 1.54%, respectively.
As to `Cc1ccc2[nH]c(C)c(Br)c(=O)c2c1`, the values for the inhibition in experiment [1], in experiment [2] and in experiment [3] were -1%, -2.07% and -3.38%, respectively.
For `O=C(NCC1CCC(C(=O)NC2CCCc3ccccc32)CC1)c1ccc(O)c(-c2cccc([N+](=O)[O-])c2)c1` (configuration not stated) the same measures were 3.94%, 2.12% and 2.39%.
With `Oc1ccccc1CN1CCC2(CCCN(Cc3ccccc3F)C2)C1` (configuration not stated), the inhibition (in general, the change of the read-out against control, counted positive when it falls) in experiment [1] was 2.03%; in experiment [2] it was -1.06%; in experiment [3] it was 1.57%.
For `Clc1ccc(OCc2ccccc2)c(Cc2ccc(-c3nc4cnccc4[nH]3)o2)c1`, the inhibition came to 0.59% in experiment [1], 2.01% in experiment [2] and 0.25% in experiment [3].
For `O=C(/C=C/c1ccc(Cl)c(Cl)c1)NCCCCCN1CCCC(CCCNC(=O)Nc2ccc(C(F)(F)F)cc2)C1` (configuration not stated) the same measures were 11.3%, 9.28% and 5.82%.
For `COc1ccc2ncc(C#N)c(CCN3CCC(NCc4cnc5c(c4)OCCO5)CC3)c2n1` the same measures were 11.4%, 15.9% and 6.56%.
For `CCN1CCN(c2ccc(Nc3ccnc4ccc(Br)cc34)cc2)CC1` the same measures were 1.43%, 0.09% and -0.25%.
On to `Oc1ccc(Nc2nc(NCC3CCCO3)c3ccccc3n2)cc1` (configuration not stated), for which the inhibition in experiment [1] amounted to 7.56%; in experiment [2], 6.25%; in experiment [3], 1.86%.
For `CC(C)c1sc(N2CCN(C)CC2)nc1C(=O)NCCc1cccc(Cl)c1` the same measures were 6.7%, 3.42% and 3.93%.
For `COc1cccc2c(NN=Cc3cccc(Cl)c3)cc(C)nc12` the same measures were -0.65%, 0.14% and 1.05%.
For `CC1CCN(Cc2c(O)ccc3c(O)c(-c4nc5ccccc5s4)c(=N)oc23)CC1` the same measures were 0.12%, 0.79% and -0.56%.
`Cc1nc(-c2cccc(C(=O)N(Cc3cncn3Cc3cccc(C(F)(F)F)c3)CC3CC3)c2)cs1`: the inhibition in experiment [1] stood at 2.11%; in experiment [2], 4.67%; in experiment [3] it was 4.26%.
For `Cc1cccc2nc(-c3cccc(-c4cccc(NC(=O)c5cn(C)c(=O)n5C)c4)c3)[nH]c12` the same measures were 1.98%, 1.44% and -0.64%.

The values are drawn from ChEMBL document CHEMBL3433997, “St. Jude Leishmania screening dataset” (2016).
